# Bioassay records from PubChem.
# Abeta yeast res: restores growth of yeast expressing A-beta42 peptide; yeast expressing A-beta42, growth rescue, OD600, 48 h; response scale: 0% DMSO, 100% iron-clioquinol control; Potency, µM (doses to about 46.1 µM), usual class: activators; actives 0.063% (n = 410,000); note: nearly all actives have a fitted effect of over 55% in size
#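 Growth rescue measured by 600 nm absorbance after 48 h yeast culture at 30 C with compound. Values normalized between DMSO and an equimolar ferric chloride plus clioquinol control.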
# Mito fusion yeast: inhibitors of mitochondrial division or activators of mitochondrial fusion | S. cerevisiae fusion-defective mutant growth rescue, CellTiterGlo 48 h | Potency, µM (doses to about 46.1 µM), for inactives: at the highest dose growth rescue (activation), hits mostly activators | actives 0.23% (n = 320,000) | AID 485298; note: % of control where 0% means no effect; nearly all actives have a fitted effect of over 45% in size
#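 Growth-rescue viability read-out: after 48 h at the non-permissive 37C in glycerol/ethanol YPEG, yeast mitochondrial fusion mutants are measured by CellTiterGlo luminescence; compounds (23 nl pinned per well) restoring growth score as division inhibitors or fusion activators.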
# TDP-43 yeast inh: inhibitors of TDP-43 toxicity in yeast | TDP-43 expressing yeast growth rescue, BacTiter-Glo, 24 h | Potency, µM (top dose mostly 46.1 µM), inactives show at the highest dose growth rescue (activation), usual class: activators | actives 1.8% (n = 410,000); note: % of control where 0% means no effect; nearly all actives have a fitted effect of over 50% in size
#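 Growth rescue of TDP-43-toxic yeast measured as ATP luminescence (BacTiter-Glo). Cells grown to mid-log in raffinose, induced in galactose at OD600=0.02, exposed to compound 24 hr at 30 deg C.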
# aSyn yeast inh: inhibitors of alpha-synuclein toxicity in yeast | Yeast expressing alpha-synuclein, growth rescue, BacTiter-Glo, 24 h | AID 652106 | Potency, µM (doses to about 46.1 µM), inactives show at the top dose growth rescue (activation), actives largely listed as activators | actives 0.14% (n = 370,000); note: % of control where 0% means no effect; nearly all actives have a fitted effect of over 65% in size
#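 Screening used galactose-induced yeast with toxic alpha-synuclein levels, exposed to compound for 24 hr at 30 deg C. Cell growth, read with BacTiter-Glo luminescence, gave the measured signal.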
# FUS suppressor: suppressors of FUS proteinopathy in yeast; S. cerevisiae FUS-expressing, growth rescue, OD600, 24 h; actives 0.24% (n = 390,000); Potency, µM (doses to about 76.6 µM), usual class: activators;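 note: plate controls were DMSO vehicle for no effect and reference control for full effect; nearly all actives have a fitted effect of over 55% in size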
#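 Compound concentration series was pinned onto galactose-induced FUS-expressing yeast seeded at OD 0.005. Plates sat 24hr at 30C; absorbance at 600 nm gave growth. DMSO served as background control.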
# Numbers without * were called inactive; i = inactive; ? = inconclusive; / = no result given; [ ] = another dose, or the depositor's remark. This is a sample that favours compounds with a hit; in the whole collection about 2.2% have one here. Calls come from the whole dose curve; as a rule, active = well fitted curve in the direction sought with a large enough effect; inconclusive = small, poorly fitted or top-dose-only effect, or another doubt; inactive = no such curve, though single readings can be large; an effect the other way counts as inactive or inconclusive. Potency is the fitted concentration of half-maximal effect.
SMILES,Abeta yeast res,Mito fusion yeast,TDP-43 yeast inh,aSyn yeast inh,FUS suppressor
COc1ccc(-c2csc(C(O)c3ccc(F)c(OC)c3)n2)cn1 (stereo not drawn),i,/,35µM*,19%,i
Cc1cc(C)c2nc(NNC(=O)c3ccc(S(=O)(=O)N4CCc5ccccc5C4)cc3)sc2c1,i,-8%,5%,11%,?
N#Cc1nc(COc2ccc(F)cc2)oc1N1CCCC1,i,13%,0%,21%,i
CO/N=C/c1ccc(Sc2ccccc2)c([N+](=O)[O-])c1,i,29%,2%,-8%,i
O=S(=O)(NCC(c1ccco1)S(=O)(=O)c1cccs1)c1ccc(Cl)cc1 (stereo not drawn),i,/,?,/,i
COc1ccc(NC(=O)N(C)C[C@H]2Oc3c(NC(=O)Nc4ccc(C(F)(F)F)cc4)cccc3C(=O)N([C@H](C)CO)C[C@@H]2C)cc1,i,/,-12%,-11%,25µM*
O=c1c2ccccc2nnn1CSc1ccc2ccccc2n1,i,15%,18µM*,?,/
O=C(CCc1ccccc1-c1ccccc1CCNC(=O)c1ccccc1)NCc1ccccc1,/,/,/,/,i
Cc1nc2c(ccc3nc(NC(=O)C(c4ccccc4)c4ccccc4)sc32)s1,i,7.1µM*,-26%,26%,i
OC(c1ccccc1)c1nc(-c2ccc(Cl)cc2)cs1 (stereo not drawn),i,/,35µM*,?,i
O=C(c1cccc(S(=O)(=O)N2CCCCC2)c1)N1CCN(c2ccccc2)CC1,i,4%,5%,-1%,/
c1ccc(Cn2c(-c3cncs3)nc3ccccc32)cc1,i,0%,7.9µM*,-11%,i
Cc1cc2cc3c(cc2n2c(SCC(=O)Nc4nc(-c5ccccc5)cs4)nnc12)OCO3,/,/,/,/,i
O=C(Oc1ccc(Cl)c2ccccc12)N1CCCCC1,i,9%,0%,-17%,i
O=S(=O)(NCCOc1ccccc1F)c1cccc(Br)c1,?,9%,13µM*,9%,i
C#CCNC(=O)C[C@H]1C[C@@]2(C(=O)OC)C(=C[C@H](C3CCCC3)O[C@@H]2C)N(CCc2ccc(OC)c(OC)c2)C1=O,/,/,/,/,i
CCOc1cc(CN2CCC(n3nccc3NC(=O)C3CC3)CC2)ccc1O,/,-14%,19%,-13%,i
CCN(CC)C(=O)CSc1nc(N)c(C#N)c(-c2cccs2)c1C#N,i,-3%,13%,-6%,i
CC(C)CNS(=O)(=O)c1cc(C(=O)OC2CCOC2=O)c(Cl)cc1Cl (stereo not drawn),i,-3%,-8%,-6%,i
Cc1ccccc1C(=O)OCn1nnc2ccccc2c1=O,i,3%,14µM*,25%,i
Cc1cc2ncn(-c3ncnc4scc(-c5ccccc5)c34)c2cc1C,i,5%,8.9µM*,0%,/
CCC[n+]1c(/C=C/c2c(OC)cc(OC)cc2OC)ccc2ccccc21,/,/,/,-24%,/
CCN(CC)C(=O)N1CCN(c2c([N+](=O)[O-])c(=O)oc3ccccc23)CC1,i,-4%,-2%,-2%,i
O=C(COc1ccccc1Cl)NC(=S)N1CCc2ccccc21,?,7%,18µM*,-20%,i
CC(=NNC(=S)N1CC2CCC(CC2)C1)c1cnccn1,i,/,?,-81%,/
SMILES,Abeta yeast res,Mito fusion yeast,TDP-43 yeast inh,aSyn yeast inh,FUS suppressor
CCCCN1C[C@@H](COCc2ccccc2)Oc2cccc(F)c2S1(=O)=O,/,/,/,/,i
CC1(C(=O)NCc2ccccc2Br)CCN1C(=O)CCc1ccc(Cl)cc1Cl (stereo not drawn),i,/,?,?,i
Cc1ccc(-n2ncc3c(NCc4ccco4)ncnc32)cc1C,i,-1%,9%,0%,i
Nc1ccccc1SC(CC(=O)c1ccccc1)c1cccc([N+](=O)[O-])c1 (stereo not drawn),i,/,25µM*,19%,i
COc1ccccc1NC(=O)CSc1nnc(-c2ccccc2C)o1,i,/,20µM*,/,i
Cc1nc2ccccc2cc1OCc1ccccc1,i,-22%,18µM*,3%,i
C[C@@H]1C(=O)N2N=Cc3cc4ccccc4cc3[C@H]2N2N=Cc3cc4ccccc4cc3[C@@H]12,/,/,/,/,i
